Screening results: PubChem, National Center for Advancing Translational Sciences (NCATS)
The list is not random: actives were taken first. Their share in the collection is about 1.3%.
AMA1-RON2 inh: inhibitors of Plasmodium falciparum AMA1-RON2 interaction | AlphaScreen AMA1-biotinylated RON2 peptide binding | Potency, µM (top dose mostly 58.2 µM), for inactives: top-dose activity change, negative = inhibition, usual class: inhibitors | AID 720542 | actives 0.2% (n = 360,000);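 further: 0% = vehicle wells and -100% = peptide control; nearly all actives have a fitted effect of over 45% in size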
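AMA1 (3D7) with his tag at 25 nM final met compounds first, then biotinylated RON2 peptide at 25 nM; detection used donor plus acceptor beads, 10 µg/mL apiece, read by AlphaScreen after 30 min at room temperature.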
Vaccinia Venus: inhibitors of vaccinia virus (Venus reporter). Vaccinia virus Venus reporter expression, fluorescence. AID 720580. actives 0.46% (n = 330,000). Potency, µM (titrated, usually from 36.5 µM), without a hit: top-dose activity change, negative = inhibition, actives largely listed as inhibitors; calls by dose curve; tested in A549 cells; further: on the % scale 0 is the no-effect control and ±100 the full control effect; nearly all actives have a fitted effect of over 30% in size
AmpC inh no detg: inhibitors of E. coli AmpC beta-lactamase without detergent; Potency, µM (top dose mostly 57.1 µM), without a hit: at the top dose activity change, negative = inhibition, most hits filed as inhibitors; AID 485341; AmpC nitrocefin hydrolysis, absorbance 480 nm, 0.0001% Triton; actives 0.52% (n = 330,000);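 further: plate controls were no compound for no effect and no enzyme for full effect; nearly all actives have a fitted effect of over 20% in size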
Target sequence (P00811 whole entry, looked up): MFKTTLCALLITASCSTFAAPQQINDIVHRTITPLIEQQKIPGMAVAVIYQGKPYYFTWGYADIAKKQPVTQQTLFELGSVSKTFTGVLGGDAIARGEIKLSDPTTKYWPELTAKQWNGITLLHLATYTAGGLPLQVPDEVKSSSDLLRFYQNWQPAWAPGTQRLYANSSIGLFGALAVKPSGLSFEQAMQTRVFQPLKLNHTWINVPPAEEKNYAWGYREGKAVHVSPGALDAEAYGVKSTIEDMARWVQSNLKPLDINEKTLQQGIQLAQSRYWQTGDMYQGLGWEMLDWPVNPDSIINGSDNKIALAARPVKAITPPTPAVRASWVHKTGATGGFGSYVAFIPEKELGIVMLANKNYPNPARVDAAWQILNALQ
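AmpC (5.3 nM in the dispensed reagent) in 20 mM phosphate pH 7.0 with 0.01% (detergent screen) or 0.0001% Triton X-100 was preincubated with compounds for 15 min at room temperature. Nitrocefin was then added from an 800 uM solution, and hydrolysis was followed at 480 nm.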
VACV mCherry inh: inhibitors of vaccinia virus infection (mCherry reporter signal); Vaccinia virus mCherry reporter infection, fluorescence; Potency, µM (doses to about 36.5 µM), for inactives: at the highest dose activity change, negative = inhibition, usual class: inhibitors; actives 0.63% (n = 310,000); calls by dose curve; tested in A549 cells; further: on the % scale 0 is the no-effect control and ±100 the full control effect; nearly all actives have a fitted effect of over 35% in size
SARS PLP yeast: inhibitors of SARS-CoV papain-like protease in yeast; S. cerevisiae expressing SARS-CoV PLpro, growth rescue; Potency, µM (highest dose often 32.9 µM), for the others: top-dose activity, positive = growth rescue, most hits filed as activators; actives 0.19% (n = 330,000); AID 485353; calls by dose curve; further: 0% is about no effect; nearly all actives have a fitted effect of over 55% in size
AmpC detergent: blocks E. coli AmpC beta-lactamase in detergent assay | AmpC hydrolysis of nitrocefin, absorbance 480 nm, 0.01% Triton | P00811 | actives 0.041% (n = 370,000) | Potency, µM (doses to about 114 µM), without a hit: at the top dose activity change, negative = inhibition, hits mostly inhibitors | AID 485294;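 further: 0% = no-compound wells and -100% = no-enzyme wells; nearly all actives have a fitted effect of over 25% in size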
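AmpC (5.3 nM in the dispensed reagent) in 20 mM phosphate pH 7.0 with 0.01% (detergent screen) or 0.0001% Triton X-100 was preincubated with compounds for 15 min at room temperature. Nitrocefin was then added from an 800 uM solution, and hydrolysis was followed at 480 nm.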
* hit, by the source's call; [ ] = remark or other dose. Unless noted, the call rests on the fitted dose curve; in most records, active means well fitted curve in the direction sought with a large enough effect; inconclusive means small, poorly fitted or top-dose-only effect, or another doubt; inactive means no such curve, though single readings can be large; an effect the other way counts as inactive or inconclusive. Potency means the concentration at half of the fitted maximal effect.

What do the screens show for `C=CCc1c(C)nc(-c2ccccc2)nc1Nc1ccc(O)cc1`?
AMA1-RON2 inh: -18%; Vaccinia Venus: inconclusive; AmpC inh no detg: -47%; VACV mCherry inh: inconclusive; SARS PLP yeast: -2%; AmpC detergent: inconclusive

How did O=[N+]([O-])c1ccc(Cl)c(S(=O)(=O)/N=C(/Sc2ccc(Br)cc2)c2ccccc2)c1 do in these assays?
Vaccinia Venus: -14%; VACV mCherry inh: 27%

What do the screens show for `CNc1nc(NCc2ccc(N(C)C)cc2)c2sccc2n1`?
AMA1-RON2 inh: 20µM*; Vaccinia Venus: -18%; VACV mCherry inh: -3%

What do the screens show for `Nc1ccccc1C#CC(=O)c1ccccc1`?
AMA1-RON2 inh: 0%; Vaccinia Venus: 22µM*; AmpC inh no detg: -23%; VACV mCherry inh: inconclusive; SARS PLP yeast: -12%; AmpC detergent: -6%

What do the screens show for `CN(C)c1ccc(-c2ccnc3c2CC(C)(C(=O)NCC2CC2)O3)cc1` (stereo not given)?
AMA1-RON2 inh: inconclusive; Vaccinia Venus: -19%; VACV mCherry inh: -25%

How did NC(=O)c1ccsc1NC(=O)c1nc(-c2ccccc2)n(-c2ccccc2)n1 do in these assays?
AMA1-RON2 inh: 40%; AmpC inh no detg: 4µM*; SARS PLP yeast: 0%; AmpC detergent: -8%

Results for CCOC(=O)Cn1c(=NC(=O)CSC(C)=O)sc2cc(F)ccc21 ?
AMA1-RON2 inh: -6%; Vaccinia Venus: 11%; AmpC inh no detg: 35µM*; VACV mCherry inh: -1%; SARS PLP yeast: 2%; AmpC detergent: inconclusive

What do the screens show for `COC(=O)c1c(NC(=O)COC(=O)c2ccccc2O)sc2c1CCCCC2`?
AMA1-RON2 inh: 12%; Vaccinia Venus: -5%; AmpC inh no detg: -23%; VACV mCherry inh: -6%; SARS PLP yeast: 3%; AmpC detergent: inconclusive

How did CN(C)CCNC(=O)c1cccc2nc3c(ccc4ccccc43)nc12 do in these assays?
AMA1-RON2 inh: -1%; Vaccinia Venus: 11µM*; VACV mCherry inh: inconclusive

How did CC(=NNC(=S)N1CC2CCC(CC2)C1)c1cccc(C)n1 do in these assays?
AMA1-RON2 inh: 2%; Vaccinia Venus: inconclusive; VACV mCherry inh: 4µM*

What do the screens show for `O=C1NC(=O)N(c2cccc(Cl)c2)C(=O)/C1=C\c1ccc(Sc2nc3ccccc3[nH]2)o1`?
AMA1-RON2 inh: inconclusive; Vaccinia Venus: inactive; AmpC inh no detg: 22µM*; VACV mCherry inh: inactive; SARS PLP yeast: 9%; AmpC detergent: -11%

How did CCOC(=O)CSc1nnc(-c2c[nH]c3ccccc23)n1CC do in these assays?
AMA1-RON2 inh: 1%; Vaccinia Venus: 7%; AmpC inh no detg: -7%; VACV mCherry inh: 14%; SARS PLP yeast: -5%; AmpC detergent: -1%

How did Cc1cc(C)c(S(=O)(=O)Nc2cc(SCC(=O)O)c(O)c3ccccc23)cc1C do in these assays?
AMA1-RON2 inh: -20%; Vaccinia Venus: -1%; AmpC inh no detg: -46%; VACV mCherry inh: -1%; SARS PLP yeast: -6%; AmpC detergent: -12%

What do the screens show for `Cc1c(C(=O)N2CCC(Cc3ccccc3)CC2)sc2ncnc(NCc3ccccn3)c12`?
Vaccinia Venus: -16%; VACV mCherry inh: -24%

How did Oc1ccc(C=NNc2nc3ccccc3s2)c(O)c1 do in these assays?
AMA1-RON2 inh: 47%; Vaccinia Venus: inconclusive; VACV mCherry inh: 5µM*

How did COc1ccc(CNC(=O)C2CCN(c3nnc(C)c4c(C)n(-c5ccc(C)cc5)nc34)CC2)cc1 do in these assays?
Vaccinia Venus: -14%; VACV mCherry inh: -17%; AmpC detergent: 3%

Results for CCOc1ccc(CNC(=O)c2cccc(NC(=O)N3CCSc4ncccc43)c2)cc1 ?
Vaccinia Venus: -5%; VACV mCherry inh: -9%; AmpC detergent: 18%

Results for CCn1c(=O)c2cc(C(=O)NC(C)C)sc2c2ccccc21 ?
AMA1-RON2 inh: -16%; AmpC inh no detg: 2%; SARS PLP yeast: 2%; AmpC detergent: 4%

What do the screens show for `COc1cccc(C2CC(c3c(Cl)cccc3Cl)n3nc(N)nc3N2)c1` (stereo not given)?
AMA1-RON2 inh: -6%; AmpC inh no detg: 5.6µM*; SARS PLP yeast: -2%; AmpC detergent: inconclusive

What do the screens show for `CCOC(=O)c1c(NC(=O)c2cc(-c3cccc(Cl)c3)on2)sc(C(C)=O)c1C`?
Vaccinia Venus: -10%; VACV mCherry inh: -11%; AmpC detergent: 1%

Results for CN(C(=O)c1ccncc1)C1CCCN(Cc2ccccc2F)C1 (stereo not given) ?
AMA1-RON2 inh: -2%; Vaccinia Venus: -14%; AmpC inh no detg: 63%; VACV mCherry inh: inactive; SARS PLP yeast: -7%; AmpC detergent: 0%

What do the screens show for `COc1ccc(Cc2nc(-c3ccc(-n4cccc4)cc3)no2)cc1OC`?
AMA1-RON2 inh: inconclusive; Vaccinia Venus: -21%; AmpC inh no detg: 8.9µM*; VACV mCherry inh: -20%; SARS PLP yeast: -7%; AmpC detergent: 0%

What do the screens show for `O=C([C@@H]1C[C@@H](Sc2nc3ccccc3[nH]2)CN1Cc1ccc(C(F)(F)F)cc1)N1CCN(c2ccccc2F)CC1`?
Vaccinia Venus: 0%; VACV mCherry inh: -5%

Results for O=c1c2[nH]c3ccc(F)cc3c2ncn1CCN1CCN(Cc2ccccc2)CC1 ?
AMA1-RON2 inh: 2%; Vaccinia Venus: -8%; AmpC inh no detg: 0.32µM*; VACV mCherry inh: inactive; SARS PLP yeast: -2%; AmpC detergent: inconclusive

How did COc1cc(CN2C(=O)CC[C@@H]3CN(Cc4ccccn4)CC[C@@H]32)cc(OC)c1OC do in these assays?
Vaccinia Venus: 1%; VACV mCherry inh: -7%

What do the screens show for `Cc1ccc(NC(=O)Cn2ncc(Cl)c(Cl)c2=O)cc1S(=O)(=O)N1CCCCC1`?
AMA1-RON2 inh: -8%; AmpC inh no detg: 4µM*; SARS PLP yeast: 2%; AmpC detergent: -2%

How did O=C(c1ccc2c(c1)OCO2)N1CCOc2ccc(CN3CCC(Oc4cccnc4)CC3)cc2C1 do in these assays?
Vaccinia Venus: -7%; VACV mCherry inh: -11%
